Drawing on PubChem BioAssay, this text covers z-score and composite z-score for 10 compounds.

The source made the active and inactive calls. Unless noted, the rule behind the calls is not given here.

Assay [1] is described as follows: resazurin metabolic signal in HepG2 cells – cell-based, resazurin fluorescence, 24 h, PK04 Diversity Set, profiling panel (AID 1172). Note: test concentration not given here. As to conditions: HepG2 viability, higher = more signal. On the technique in general: Resazurin is reduced to fluorescent resorufin, in cell work by metabolically active cells.
Assay [2] can be described thus: budding yeast growth changes without added modifier – OD600, strain BY4716, 24 h, basal condition, primary screen (AID 1173). As to conditions: S. cerevisiae BY4716 growth, OD600, 24 h; higher = more signal, called active from +8 up or from −8 down.
A short description of assay [3]: viability profiling in MM1S myeloma cells – cell-based, resazurin fluorescence, basal, 24 h, PK04 Diversity Set, profiling panel (AID 1174).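 Note: MM1S multiple myeloma cell line; test concentration not given here.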 As to conditions: higher = more signal, called active from +8 up or from −8 down.
Assay [4] addresses Dihydroorotate dehydrogenase (quinone), mitochondrial (Plasmodium falciparum (isolate 3D7)) (UniProt Q08210). Description: inhibition of P. falciparum DHODH – biochemical, C-terminal His tag, absorbance 600 nm, primary screen (AID 1175).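 Note: recombinant parasite enzyme with a five histidine tag at its C terminus; test concentration not given here.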 As to conditions: PfDHODH enzyme, DCIP absorbance 600 nm; higher = more signal, called active from +8 up or from −8 down.
Assay [5] can be described thus: inhibition of PAO1 biofilm formation – strain PAO1, LB-PBS medium, absorbance 600 nm, primary screen (AID 1176). Note: test concentration not given here. As to conditions: P. aeruginosa PAO1 growth/biofilm, A600, 12 h; higher = more signal.
The nature of assay [6]: growth modulation of vineyard yeast isolate – strain RM11-1a, OD600, basal, 24 h, primary screen (AID 1177).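 Note: cultures grown under basal conditions with no added stressor; test concentration not given here.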 As to conditions: S. cerevisiae RM11-1a growth, OD600, 24 h; higher = more signal, called active from +8 up or from −8 down.
Assay [7] in a line: growth of efflux-deficient E. coli DRC39 – strain DRC39, OD650, 24 h, E. coli filamentation inducers, primary screen (AID 1178).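 Note: growth measured as culture turbidity by optical density at 650 nm; test concentration not given here.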 Particulars: E. coli DRC39 acrAB, higher = more signal, called active from +8 up or from −8 down.
Assay [8] can be described thus: growth of efflux-deficient E. coli DRC39 – strain DRC39, OD650, 48 h, E. coli filamentation inducers, primary screen (AID 1179).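 Note: screen aims at cell division blockers that make cells filament.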 Particulars: E. coli DRC39 delta-acrAB growth, higher = more signal, called active from +8 up or from −8 down.
The nature of assay [9]: viability profiling in RPMI8226 myeloma cells – cell-based, resazurin fluorescence, basal, 24 h, PK04 Diversity Set, profiling panel (AID 1180).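 Note: RPMI8826 multiple myeloma cell line at 5000 cells per well; test concentration not given here.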 Particulars: higher = more signal.
Assay [10] concerns the target E3 ubiquitin-protein ligase XIAP (Homo sapiens) (UniProt P98170). Description: small molecules binding XIAP protein – biophysical, small-molecule microarray, fluorescence 635 nm, primary screen (AID 1181).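 Note: score merges 667 nm emission and signal to noise over triplicate slides.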 As to conditions: higher = more signal.

Sequence of Dihydroorotate dehydrogenase (quinone), mitochondrial (Plasmodium falciparum (isolate 3D7)) (Q08210 whole entry, looked up): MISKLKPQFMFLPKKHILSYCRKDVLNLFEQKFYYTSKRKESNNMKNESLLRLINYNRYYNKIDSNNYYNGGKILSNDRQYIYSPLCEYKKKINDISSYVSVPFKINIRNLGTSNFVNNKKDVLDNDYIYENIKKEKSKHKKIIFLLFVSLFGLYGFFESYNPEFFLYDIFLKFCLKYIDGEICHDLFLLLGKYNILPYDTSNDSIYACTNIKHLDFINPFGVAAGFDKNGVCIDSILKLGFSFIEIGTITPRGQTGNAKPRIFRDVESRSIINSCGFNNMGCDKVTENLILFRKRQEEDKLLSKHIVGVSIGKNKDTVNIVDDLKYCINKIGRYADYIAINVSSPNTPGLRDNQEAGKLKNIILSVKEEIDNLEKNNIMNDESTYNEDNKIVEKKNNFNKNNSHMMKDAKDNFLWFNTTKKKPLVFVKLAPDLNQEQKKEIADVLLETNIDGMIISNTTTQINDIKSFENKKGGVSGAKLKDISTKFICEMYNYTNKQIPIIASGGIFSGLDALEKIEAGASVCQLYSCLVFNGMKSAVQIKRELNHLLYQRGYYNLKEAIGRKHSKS
Sequence of E3 ubiquitin-protein ligase XIAP (Homo sapiens) (P98170 whole entry, looked up): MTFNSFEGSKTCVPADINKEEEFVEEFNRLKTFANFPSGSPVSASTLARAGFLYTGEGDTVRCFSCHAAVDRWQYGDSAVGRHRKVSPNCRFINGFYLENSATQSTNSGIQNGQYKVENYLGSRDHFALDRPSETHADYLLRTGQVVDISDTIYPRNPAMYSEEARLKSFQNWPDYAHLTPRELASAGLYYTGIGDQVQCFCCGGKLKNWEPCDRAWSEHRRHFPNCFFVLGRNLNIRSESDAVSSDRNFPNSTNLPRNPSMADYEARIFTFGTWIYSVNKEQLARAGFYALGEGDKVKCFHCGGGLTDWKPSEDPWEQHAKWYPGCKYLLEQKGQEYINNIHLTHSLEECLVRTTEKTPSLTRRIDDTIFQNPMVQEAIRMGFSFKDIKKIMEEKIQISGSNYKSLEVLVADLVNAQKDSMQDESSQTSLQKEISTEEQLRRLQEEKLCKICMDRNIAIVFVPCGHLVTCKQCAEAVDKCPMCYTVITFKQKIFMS

Take `CCOC(=O)C[C@H]1[C@H](OC(=O)c2cc3ccccc3oc2=O)[C@@H](NC(=O)Cc2ccc(OC)cc2)c2cc(OCCCO)ccc2N1C(=O)c1ccc2ccccc2n1`: the z-score was -0.604 in assay [1]; -1.05 (inactive) in [2]; -0.377 (inactive) in assay [3]; -0.234 (inactive) in assay [5]; -0.315 (inactive) in assay [6]; 0.928 (inactive) in assay [7]. Also, the z-score is 0.337 (inactive) in assay [8] and -0.0615 in assay [9]. Moreover, the composite z-score in assay [4] was 0.0564 (inactive); in assay [10] it was -0.0414.
Take `CCCCC(O)C1C=CC2C(=O)N(c3ccccc3)C(=O)C2N1Nc1ccc(C(C)C)cc1` (stereo not given): the z-score is -0.741 in assay [1]; -0.443 (inactive) in assay [2]; -1.1 (inactive) in assay [3]; 1.14 (inactive) in assay [5]; 0.477 (inactive) in [6]; -0.622 (inactive) in assay [7]. Besides, the z-score is 0.0644 (inactive) in [8] and -0.471 in [9]. The figures for the composite z-score in assay [4] and in assay [10] were 0.119 (inactive) and 0.199, respectively.
For the compound `CC1CC/C=C\[C@H]2OC34C=CCN(C(C)C)C(=O)[C@H]3N(CCCCCCO)C(=O)[C@@H]4C2C(=O)O1` (stereo not given in full), the z-score in assay [1] was 0.609; in assay [2], -0.815 (inactive); in [3], 0.794 (inactive); in assay [5] it was 0.345 (inactive); in assay [6], -0.908 (inactive); in [7] it was 1.05 (inactive). Besides, the z-score in assay [8] was 0.864 (inactive); in assay [9], 2.06. Besides, the composite z-score in assay [4] was -0.36 (inactive); in assay [10] it was 0.0914.
For the compound `COC(=O)C1=CC(CCCO)=CC(C2CC2)N(C)C=C1C(=O)OC` (stereo not given), the z-score was 0.421 in [1]; -0.589 (inactive) in [2]; -0.463 (inactive) in assay [3]; 0.82 (inactive) in assay [5]; -1.09 (inactive) in assay [6]; 1.04 (inactive) in assay [7]. For the same compound, the z-score is 1.58 (inactive) in assay [8] and -0.0242 in assay [9]. For the same compound, the composite z-score in assay [4] was -1.43 (inactive); in [10], 0.0054.
Consider `COCCOC(=O)N1C(=O)[C@@]2(c3cc(C#CC4=CCCCC4)ccc31)[C@H](c1ccc(OCCO)cc1)N1[C@H](c3ccccc3)[C@H](c3ccccc3)OC(=O)[C@H]1[C@@H]2C(=O)N1CCN(c2ncccn2)CC1`, for which the z-score in assay [1] is 0.205; in assay [2] it was 1.7 (inactive); in assay [3] it was 0.0789 (inactive); in [5], 2.28 (inactive); in assay [6], 1.78 (inactive); in [7], -0.294 (inactive). Moreover, the results for the z-score in [8] and in [9] were 0.0375 (inactive) and 0.621, respectively. In addition, the results for the composite z-score in assay [4] and in assay [10] were -1.42 (inactive) and 0.0219, respectively.
In the case of `CCOC(=O)C1=CC[C@@H](c2ccc(OCc3ccccc3)c(OC)c2)N(S(=O)(=O)c2ccc(C)cc2)[C@H]1c1ccc(SC)cc1`, the z-score was 0.579 in assay [1]; 0.49 (inactive) in assay [2]; -0.107 (inactive) in assay [3]; 1.64 (inactive) in assay [5]; -0.759 (inactive) in assay [6]; -0.286 (inactive) in assay [7]. Moreover, the values for the z-score in [8] and in [9] were -0.361 (inactive) and -0.455, respectively. Moreover, the composite z-score in [4] was -0.322 (inactive); in [10], 0.307.
Turning to `CN1C(=O)C2C=CC(C(O)c3ccccn3)N(N(c3ccccc3)c3ccccc3)C2C1=O` (stereo not given), the z-score in [1] is -1.15; in assay [2] it was 0.527 (inactive); in assay [3], -0.555 (inactive); in assay [5], 1.01 (inactive); in [6] it was 0.429 (inactive); in assay [7] it was -0.155 (inactive). Also, the results for the z-score in assay [8] and in assay [9] were -0.38 (inactive) and -0.368, respectively. Also, the composite z-score is 0.464 (inactive) in assay [4] and 0.304 in assay [10].
As to `OCCCC1=CC(c2ccc(CN3CCCC3)cc2)N(Cc2sc3ccccc3c2Cl)CC1` (stereo not given), the z-score in [1] was -0.516; in assay [2] it was -7.47 (inactive); in assay [3] it was -0.846 (inactive); in assay [5] it was 0.367 (inactive); in [6] it was 0.922 (inactive); in assay [7] it was -0.365 (inactive). The z-score was -1.05 (inactive) in assay [8] and 0.234 in assay [9]. Also, the composite z-score is 0.721 (inactive) in assay [4] and 0.0623 in assay [10].
Regarding `Cc1cc(C)c(C(O)C2C=CC3C(=O)N(c4ccccc4)C(=O)C3N2Nc2ccc(C(C)C)cc2)c(C)c1` (stereo not given), the z-score was -1.47 in assay [1]; 0.626 (inactive) in assay [2]; -1.8 (inactive) in assay [3]; 1.28 (inactive) in assay [5]; 1.58 (inactive) in assay [6]; -0.841 (inactive) in assay [7]. For the same compound, the figures for the z-score in [8] and in assay [9] were -0.876 (inactive) and -1.08, respectively. Also, the composite z-score is 0.68 (inactive) in [4] and -0.387 in [10].
With `CN(C)c1ccc(C(O)C2C=CC3C(=O)N(c4ccccc4)C(=O)C3N2Nc2ccc([N+](=O)[O-])cc2)cc1` (stereo not given), the z-score is -0.529 in assay [1]; -0.491 (inactive) in [2]; -0.96 (inactive) in assay [3]; 0.617 (inactive) in assay [5]; 0.706 (inactive) in [6]; -0.876 (inactive) in assay [7]. Further, the z-score in [8] was -0.914 (inactive); in assay [9], -1.41. The composite z-score in [4] was 0.835 (inactive); in [10], -0.359.
